Bioassay records (PubChem BioAssay)
ALOX12 inh – blocks human arachidonate 12S-lipoxygenase. P18054. purified 12hLO, xylenol orange hydroperoxide absorbance. Potency, µM (doses to about 108 µM), without a hit: top-dose activity change, negative = inhibition, hits mostly inhibitors. 1.1% of 580,000 active. AID 1671190; note: potency is the fitted concentration of half-maximal effect
Target sequence (P18054 whole entry, looked up): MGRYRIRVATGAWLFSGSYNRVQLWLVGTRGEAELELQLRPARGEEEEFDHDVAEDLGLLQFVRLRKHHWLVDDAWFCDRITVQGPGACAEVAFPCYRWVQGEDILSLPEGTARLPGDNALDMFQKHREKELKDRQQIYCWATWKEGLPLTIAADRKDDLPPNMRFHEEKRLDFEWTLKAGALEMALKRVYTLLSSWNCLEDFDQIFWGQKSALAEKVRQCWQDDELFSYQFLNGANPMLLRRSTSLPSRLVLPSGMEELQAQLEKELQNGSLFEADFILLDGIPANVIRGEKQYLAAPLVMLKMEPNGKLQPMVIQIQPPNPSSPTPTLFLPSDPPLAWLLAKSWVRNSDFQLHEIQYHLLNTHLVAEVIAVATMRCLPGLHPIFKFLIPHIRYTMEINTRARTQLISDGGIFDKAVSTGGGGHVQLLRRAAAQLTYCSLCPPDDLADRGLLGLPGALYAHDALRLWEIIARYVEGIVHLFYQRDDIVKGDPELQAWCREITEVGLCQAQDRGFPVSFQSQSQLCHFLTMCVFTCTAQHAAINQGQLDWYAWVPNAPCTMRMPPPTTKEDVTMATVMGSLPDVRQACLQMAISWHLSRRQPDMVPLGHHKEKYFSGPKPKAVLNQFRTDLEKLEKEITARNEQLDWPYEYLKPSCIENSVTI
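Hydroperoxide product was detected by ferrous iron/xylenol orange as the 573 to 405 nm absorbance ratio. Arachidonic acid at 40 uM (final) was turned over for 30 min at room temperature by 150 nM human 12hLO, pH 7.0 Hepes buffer, after 15 min compound preincubation.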
TDP1 cell CPT – growth inhibition of DT40 Tdp1-/-;hTDP1 cells with camptothecin (screen for TDP1 inhibitors); chicken DT40 Tdp1-/-;hTDP1 cells + 20 nM CPT, ATP luminescence, 48 h; Potency, µM (titrated, usually from 46.2 µM), inactives show at the highest dose activity change, negative = growth inhibition, actives largely listed as inhibitors; 12% of 420,000 active; AID 686979; note: potency is the fitted concentration of half-maximal effect; nearly all actives have a fitted effect of over 55% in size
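Chicken DT40 Tdp1-/- cells stably complemented with human TDP1 were seeded at 400 cells/well in medium containing 20 nM camptothecin, exposed to pin-transferred compounds, and grown at 37 °C for at least 48 hr. Viability was read as ATP luminescence.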
HT1080 IDH1KD tx – kills HT-1080 cells with IDH1 knockdown. Potency, µM (series often up to 46.1 µM), for the others: at the top dose activity, negative = toxicity, most hits filed as cytotoxic. HT-1080 IDH1 knockdown viability, ATP luminescence, 48 h. 2% of 360,000 active. AID 686971;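 note: potency is the fitted concentration of half-maximal effect; 0% = DMSO wells and -100% = cell-free medium wells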
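Assay cells: HT-1080 with IDH1 knockdown, 750 per well, RPMI/5% FBS. Exposure: 48 h at 37 °C following 2 h pre-incubation. Read: CellTiter-Glo luminescence; fitted concentration-response, curve class assigned.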
TDP1 cell noCPT – qHTS for Inhibitors of human tyrosyl-DNA phosphodiesterase 1 (TDP1): qHTS in cells in absence of CPT; DT40 Tdp1-/- hTDP1 cells, no CPT, ATP luminescence, 48 h; Potency, µM (series often up to 46.2 µM), for the others: at the top dose activity change, negative = growth inhibition, hits mostly inhibitors; 15% of 420,000 active; note: potency is the fitted concentration of half-maximal effect; nearly all actives have a fitted effect of over 55% in size
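Seeded 400 DT40-hTDP1 cells/well (vehicle DMSO, no 20 nM CPT); pinned compounds; ≥48 hr at 37 °C; CellTiter-Glo luminescence as viability measure.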
IL-1B inflam inh – blocks inflammasome-driven IL-1 beta release; THP-1 LPS/ATP IL-1B secretion, AlphaLISA, 16 h; active compounds read low; activity change, % at 57.5 µM; 4.7% of 360,000 active; in the data active = activity change below about -50%; inconclusive = mostly about -30% to -49%
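THP-1 cells pretreated 1 hr with compounds (up to 57.5 uM final), then stimulated with LPS (250 ng/mL final) plus ATP (1.25 mM final); secreted IL-1B measured by AlphaLISA after 16 hr, decreased signal indicating inhibition.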
HT1080-NT tox – kills 2HG-producing HT-1080-NT fibrosarcoma cells | HT-1080-NT fibrosarcoma viability, CellTiter-Glo ATP luminescence, 48 h | Potency, µM (top dose mostly 46.1 µM), for the others: at the top dose activity, negative = less viability, actives largely listed as cytotoxic | 1.6% of 360,000 active;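 note: NT is the 2HG producing partner of a matched IDH1 knockdown line; potency is the fitted concentration of half-maximal effect; 0% = DMSO-treated cells and -100% = media-only wells without cells; nearly all actives have a fitted effect of over 55% in size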
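750 cells/well, RPMI + 5% FBS; 2 h settle, compound pin-transfer, 48 h at 37 degrees C. CellTiter-Glo 10 min RT, luminescence. Normalized to DMSO and media-only wells.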
* hit, by the source's call; i = inactive; ? = inconclusive; nt = not tested or not shown; [ ] = dose if it differs, or a comment. Only a selection was taken, and hits are over-represented in it overall. Unless noted, calls come from the whole dose curve; as a rule, active = well fitted curve in the direction sought with a large enough effect; inconclusive = small, poorly fitted or top-dose-only effect, or another doubt; inactive = no such curve, though single readings can be large; an effect the other way counts as inactive or inconclusive. Unless noted, % is set by controls: 0 for no effect and ±100 for the full control effect.

SMILES	ALOX12 inh	TDP1 cell CPT	HT1080 IDH1KD tx	TDP1 cell noCPT	IL-1B inflam inh	HT1080-NT tox
COc1cccc(N2CCN(C(=O)c3cc4c(=O)oc5ccc(C)cc5c4s3)CC2)c1	-23.5%	?	nt	?	nt	nt
Cc1nc(-c2ccc(NC(=O)C(C)(C)C)cc2)c(-c2ccccc2)o1	7.9%	?	5.1%	16.4µM*	-12.7	3.2%
CCOc1ccc(S(=O)(=O)Nc2cc(SCC(=O)O)c(O)c3ccccc23)cc1	?	3.66µM*	23.1µM*	4.61µM*	94.3	23.1µM*
CCOC(=O)c1cccc(NC(=O)CSc2nc3ccccc3c(=O)n2CCOC)c1	-15.0%	?	-0.3%	20.6µM*	-3.3	3.6%
Cc1nc([N+](=O)[O-])cn1CC(O)c1ccc(F)cc1 (stereo unspecified)	0.0%	8.0%	12.4%	-5.1%	4.3	0.4%
COc1ccc(Cn2c(C3CCN(C(=O)c4ccco4)CC3)n[nH]c2=O)cc1	-1.2%	nt	nt	nt	nt	nt
CNC(=O)C1CC(=O)N(CCc2ccc(OC)c(OC)c2)C(=Nc2ccc(F)cc2)S1 (stereo unspecified)	-20.7%	7.2%	1.1%	?	-76.9*	2.5%
N#CCCN1CCN(S(=O)(=O)c2ccc(C3CCCCC3)cc2)CC1	-1.7%	13µM*	-3.0%	-12.9%	0.0	-4.2%
O=C(NCc1ccc2c(c1)OCO2)C1CCN(S(=O)(=O)c2ccc(Br)s2)CC1	0.0%	-22.3%	-7.3%	20.6µM*	-14.8	-5.0%
CCOC(=O)NC1CCc2cc(OC)c(OC)c(OC)c2-c2ccc(SC)c(=O)cc21 (stereo unspecified)	?	0.0103µM*	0.103µM*	0.0164µM*	44.7	0.0092µM*
CCN1c2cc(C(=O)Nc3ccc(OC)cc3OC)ccc2C(=O)N2CCCC21 (stereo unspecified)	50.8%	nt	nt	nt	nt	nt
N[C@H](C(=O)O)c1ccc(O)cc1	?	-0.1%	nt	-8.7%	nt	nt
CCN(CC)Cc1c(O)ccc2c(=O)c(-c3ccc(Cl)cc3)coc12	5.0%	?	-0.5%	-21.4%	0.0	-2.0%
Cc1noc2c(Nc3ccncc3)cc(-c3ccc(F)cc3)nc12	-4.8%[176 µM]	nt	nt	nt	nt	nt
O=C(NC1CCCCC1)N1Cc2[nH]cnc2C[C@H]1c1nc(-c2ccc3ccccc3c2)no1	10µM*	nt	nt	nt	nt	nt
C(=N\n1cnnc1)/c1nc2ccccc2[nH]1	6.1%	-1.7%	-5.9%	-26.1%	22.6	-7.4%
O=C(/C=C/c1cccs1)OCC(=O)c1ccccc1	-28.1%	nt	nt	nt	nt	nt
COC(=O)c1ccc(OCC(=O)NCCC2=CCCCC2)c(OC)c1	5.9%	?	8.6%	23.1µM*	-27.4	-6.0%
CCCCS(=O)(=O)c1oc(-c2ccc(F)cc2)nc1S(=O)(=O)c1ccc(C)cc1	3.1%	1.03µM*	nt	0.581µM*	nt	nt
CS(=O)(=O)Nc1ccc(C2=NN(C(=O)c3ccco3)C(c3ccc4nccnc4c3)C2)cc1 (stereo unspecified)	-24.2%	nt	nt	nt	nt	nt
Fc1cccc(Nc2cc(-n3cccn3)ncn2)c1	-19.9%	20.6µM*	-25.2%	10.3µM*	13.0	-7.3%
CC(=O)c1c(C)[nH]c(C(=O)OCC(=O)NCCCc2ccccc2)c1C	-24.0%	?	-18.8%	?	0.0	-6.9%
Cc1ccc(/C=C2\SC(=S)N(CCC(=O)NNC(=O)c3ccncc3)C2=O)cc1	i	0.5%	17.0%	-9.5%	-13.4	3.6%
Cc1c(Cl)cccc1NC(=O)CC(O)(c1nccn1C)C(F)(F)F (stereo unspecified)	0.4%	nt	nt	nt	nt	nt
Nc1[nH]c(C(=O)c2ccccc2)c(-c2ccc(Br)cc2)c1C(=O)c1cccs1	39.8µM*	-23.5%	7.6%	?	24.8	11.7%
SMILES	ALOX12 inh	TDP1 cell CPT	HT1080 IDH1KD tx	TDP1 cell noCPT	IL-1B inflam inh	HT1080-NT tox
CCN1C(=O)[C@H]2[C@@H](c3ccc(C)cc3)N[C@]3(CCCN(CC4CCCCC4)C3=O)[C@H]2C1=O	?	-12.6%	9.7%	?	12.0	13.5%
CCOC(=O)C1CCCN(C2=NC(=O)/C(=C/c3ccc(N(C)C)cc3)S2)C1 (stereo unspecified)	-5.7%	?	?	?	-83.1*	-10.2%
CCC(C)NC(=O)NCc1ccccc1 (stereo unspecified)	12.3%	nt	nt	nt	nt	nt
COc1ccc2c(ccn2CC(=O)Nc2ccc3c(c2)OCCO3)c1	38.7%	nt	nt	nt	nt	nt
Cc1ccc(Cl)cc1N1CCN(C(=O)CN2C(=O)CSc3c2c(C)nn3-c2ccccc2)CC1	?	?	nt	-20.6%	nt	nt
COc1cccc(N(CC(=O)Nc2ccc3c(c2)OCO3)S(=O)(=O)c2ccccc2)c1	-22.0%	?	-10.3%	?	?	-13.3%
COc1ccc2sc(-c3ccc(S(C)(=O)=O)cc3)c(-c3ccc4c(c3)OCCO4)c2c1	1.5%	?	-0.7%	?	-26.5	0.0%
O=C(CCS(=O)(=O)c1ccc(Br)cc1)NC1CCCCCC1	?	-9.7%	-2.1%	?	10.7	-1.8%
O=C(NCC1Cc2cc(F)cc(-c3cnccn3)c2O1)c1cccc(Cl)c1 (stereo unspecified)	10.5%	?	nt	18.4µM*	nt	nt
CCc1c(C)nc2ncnn2c1Nc1ccccc1C	6.9%	?	-10.0%	?	15.6	-16.4%
O=C1C(N2CCN(S(=O)(=O)c3cc(F)cc(F)c3)CC2)CCN1CCc1ccccc1 (stereo unspecified)	-5.1%	nt	nt	nt	nt	nt
Brc1ccc(CN2CCN(Cc3c[nH]c4ccccc34)CC2)cc1	?	2.31µM*	20.6µM*	9.2µM*	?	23.1µM*
COC1CCC(C(=O)N2CC(COc3ccccc3)C3(C2)CN(c2ccccc2)C3)CC1 (stereo unspecified)	-17.6%[176 µM]	nt	nt	nt	nt	nt
Cn1c(=O)n(Cc2ccccc2)c(=O)c2c1nc(SCCO)n2Cc1ccccc1	-17.1%	nt	nt	nt	nt	nt
CCC(C)(C)n1nnnc1C(c1cccs1)N1CCc2ccccc21 (stereo unspecified)	-10.1%	29.1µM*	-9.4%	16.4µM*	2.8	-25.3%
Cn1cccc1CN1CC2(C1)C(=O)Nc1ccccc12	2.8%[12.5 µM]	nt	nt	nt	nt	nt
CN(C)c1cc(N2CCCC(NC(=O)c3ccoc3)C2)ncn1 (stereo unspecified)	7.2%	nt	nt	nt	nt	nt
CC1Cc2ccccc2N1C(=O)c1cc2c(=O)n3ccccc3nc2n1C (stereo unspecified)	-9.1%	11.6µM*	10.8%	?	-29.9	-18.3%
CC(C)c1ccc(C(=O)NN=C2CCC(c3ccccc3)CC2)cc1 (stereo unspecified)	63.5%	nt	nt	nt	nt	nt
COc1ccc(Cn2c(SCc3ccc(C(=O)NC4CCCCC4)cc3)nc3ccncc32)cc1	-8.2%	?	nt	16.4µM*	nt	nt
COc1ccc(-n2nnnc2SCC(=O)Nc2nnc(C)s2)cc1	-29.1%	6.31µM*	1.4%	5.62µM*	20.2	0.5%
CCc1ccc(S(=O)(=O)Nc2cccc(-c3ccc(N4CCOCC4)nn3)c2)cc1	-6.0%	8.2µM*	nt	?	nt	nt
